From PubChem BioAssay (NCATS) come the findings set out here.

Records with an inconclusive call do not appear. A number with no mark means an inactive call. Calls of active or inactive are those of the source. Calls come from the whole dose curve.
% is set by controls: 0 for no effect and ±100 for the full control effect.

This assay in a line: Primary qHTS for inhibitors of SARS-S pseudo-typed particle cell entry (AID 1479145). Note: nearly all actives have a fitted effect of over 45% in size. Conditions: SARS-S pseudotyped particle cell entry, luciferase reporter; series mostly up to 57.1 µM; activity change, negative = inhibition: at the top concentration. For orientation: qHTS replaces the single test concentration by a dilution series.
For the compound `C/C(=C(\CCOP(=O)(O)O)SC(=O)c1ccccc1)N(C=O)Cc1cnc(C)nc1N`, the outcome was “inactive [at 5.34 µM]”.

For `NCC1CCC(C(=O)Oc2ccc(CCC(=O)O)cc2)CC1` (stereo not drawn), the compound was classed as inactive.

In the case of `CC[N+]1(CC)CCC(=C(c2ccccc2)c2ccccc2)C1C` (stereo not drawn), the “activity change, negative = inhibition” value is 4.72%.

Consider `CCCn1cnc2c1c(=O)n(CCCCC(C)=O)c(=O)n2C`, for which the call was inactive.

Turning to `CCCCCOc1ccc(C2SC(=O)NC2=O)cc1OCC` (stereo not drawn), the “activity change, negative = inhibition” value is -30.8%.

`CC1=C(CC(=O)O)c2cc(F)ccc2/C1=C\c1ccc(S(C)=O)cc1` (stereo not drawn): the call was inactive.

As for `COc1ccc2c(c1)c(CC(=O)OCC(=O)O)c(C)n2C(=O)c1ccc(Cl)cc1`, the “activity change, negative = inhibition” value is -25.6%.

On to `Cc1c(C)c2c(c(C)c1OC(=O)CCC(=O)OCCO)CC[C@@](C)(CCC[C@H](C)CCC[C@H](C)CCCC(C)C)O2`, for which the “activity change, negative = inhibition” value is -0.611%.

On to `CCCc1ncc(C[n+]2ccccc2C)c(N)n1`, for which the “activity change, negative = inhibition” value is -3.12%.

With `Nc1c2c(nc3ccccc13)CCCC2`, the “activity change, negative = inhibition” value is -22.1%.

Take `CSc1ccc(C(=O)c2[nH]c(=O)[nH]c2C)cc1`: the outcome was inactive.

For `CC(=O)OCC(=O)[C@@]12N=C(C)O[C@@H]1C[C@H]1[C@@H]3CCC4=CC(=O)C=C[C@]4(C)[C@H]3[C@@H](O)C[C@@]12C`, the “activity change, negative = inhibition” value was 3.42%.

As to `CCCOc1ccc2nc(NC(=O)OC)[nH]c2c1`, the result was inactive.

Regarding `NC(N)=NC(=O)c1nc(Cl)c(N)nc1N`, the “activity change, negative = inhibition” value is -26.4%.

With `CC(C)(C)C(=O)C(Oc1ccc(Cl)cc1)n1ccnc1` (stereo not drawn), the “activity change, negative = inhibition” value is -10.4%.

Regarding `C[C@]1(Cn2ccnn2)[C@H](C(=O)O)N2C(=O)C[C@H]2S1(=O)=O`, the outcome was inactive.

`CN(C)[C@@H]1C(=O)C(C(=O)NCN2CCCC2)=C(O)[C@@]2(O)C(=O)C3=C(O)c4c(O)cccc4[C@@](C)(O)C3C[C@@H]12` (stereo partly drawn): the “activity change, negative = inhibition” value was -30.7%.

For `CCNC(=O)NCCCOc1cccc(CN2CCCCC2)c1`, the “activity change, negative = inhibition” value was 4.21%.

For `CCOCC(O)COc1ccc(NC(=O)CC[S+](C)C)cc1` (stereo not drawn), the “activity change, negative = inhibition” value was -10.3%.

With `CCOC(=O)OC(C)OC(=O)[C@@H]1N2C(=O)[C@@H](NC(=O)[C@H](N)c3ccccc3)[C@H]2SC1(C)C` (stereo partly drawn), the “activity change, negative = inhibition” value is 1.9%.

Regarding `COc1ccc2c(c1OC)C(=O)O[C@@H]2[C@H]1c2c(cc3c(c2OC)OCO3)CCN1C`, the “activity change, negative = inhibition” value was 4.46%.

For `CC1(C)[C@@H](OC(=O)CCC(=O)O)CC[C@]2(C)[C@H]3C(=O)C=C4[C@@H]5C[C@@](C)(C(=O)O)CC[C@]5(C)CC[C@@]4(C)[C@]3(C)CC[C@@H]12`, the compound was classed as inactive.

Take `CC(C)c1cc2c(cc1S(=O)(=O)O)[C@@]1(C)CCC[C@@](C)(C(=O)O)[C@@H]1CC2`: the “activity change, negative = inhibition” value is -25.2%.

With `Oc1ccc(C(O)CNCCCCCCNCC(O)c2ccc(O)c(O)c2)cc1O` (stereo not drawn), the “activity change, negative = inhibition” value is -32%.

With `CNC1CCCN(c2c(F)cc3c(=O)c(C(=O)O)cn(C4CC4)c3c2OC)C1` (stereo not drawn), the “activity change, negative = inhibition” value is -25.6%.

As for `COC(=O)Nc1nc2ccc(Sc3ccccc3)cc2[nH]1`, the compound was called inactive.

Take `CC1(C)[C@H](C(=O)O)N2C(=O)C[C@H]2S1(=O)=O`: the “activity change, negative = inhibition” value was -34.8%.

For the compound `CC(O)Cn1cnc2c1c(=O)n(C)c(=O)n2C` (stereo not drawn), the “activity change, negative = inhibition” value is -12.3%.

Turning to `O=C(O)CCNC(=O)c1ccccc1`, the “activity change, negative = inhibition” value is -6.34%.

Take `COc1ccccc1N1CCN(CCCNc2cc(=O)n(C)c(=O)n2C)CC1`: the “activity change, negative = inhibition” value was -29.6%.

For the compound `CC(=O)CCC(=O)O`, the “activity change, negative = inhibition” value is -20.6%.

Turning to `Nc1nc2ncc(CNc3ccc(C(=O)N[C@@H](CCC(=O)O)C(=O)O)cc3)nc2c(=O)[nH]1`, the “activity change, negative = inhibition” value is -26.1%.

In the case of `Cc1c(C(=O)NN2CCCCC2)nn(-c2ccc(Cl)cc2Cl)c1-c1ccc(Cl)cc1`, the “activity change, negative = inhibition” value was -19.3%.

Consider `CN(C)C(=O)Oc1cccc([N+](C)(C)C)c1`, for which the “activity change, negative = inhibition” value is -4.08%.

For `Cc1ccc(C(C)OC(=O)C2(C)CCC(C(=O)O)C2(C)C)cc1` (stereo not drawn), the compound was called inactive.

On to `CC(=O)N(CC(=O)N(C)C)c1ccccc1`, for which the result was inactive.

Turning to `O=C1OC2(c3ccc(O)cc3Oc3cc(O)ccc32)c2ccccc21`, the result was inactive.

As for `O=[N+]([O-])c1nccn1CO[C@@H](CO)[C@H](O)CO`, the “activity change, negative = inhibition” value was -10.8%.
